Screening results: PubChem BioAssay, The Scripps Research Institute Molecular Screening Center
IEC-6 tox: kills IEC-6 intestinal cells in KLF5 counter-screen | inhibition, % at 5 µM | hit rate 0.78% among 290,000 | IEC-6 cytotoxicity, luminescence viability
KLF5 inhibitor: kruppel-like factor 5 inhibition. DLD-1 KLF5 promoter-luciferase reporter, luminescence. inhibition, % at 5 µM. hit rate 0.23% among 290,000;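 active means inhibition above a per-plate limit of that plate's mean compound inhibition plus 3 SD, cut at about 60% in these data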;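 further: higher means less KLF5 promoter-driven luciferase light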
BaF3 tox: counter-screen for JAK2V617F inhibitors: parental Ba/F3 viability inhibitors | CellTiter-Glo ATP luminescence | inhibition, % at 5.6 µM | hit rate 1.1% among 220,000 | AID 1486;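 active means inhibition above a per-campaign cutoff, the mean inhibition of all tested compounds plus 3 SD, cut at about 27% in these data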
GPR7 antagonist: human neuropeptides B/W receptor 1 antagonism. hit rate 1.1% among 290,000. inhibition, % at 4.4 µM. P48145. GPR7-expressing cells, fluorescence antagonist assay; in the data active means inhibition above about 16%, passing the limit was not always enough;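 further: cells stimulated with the agonist NPW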
Target sequence (P48145 whole entry, looked up): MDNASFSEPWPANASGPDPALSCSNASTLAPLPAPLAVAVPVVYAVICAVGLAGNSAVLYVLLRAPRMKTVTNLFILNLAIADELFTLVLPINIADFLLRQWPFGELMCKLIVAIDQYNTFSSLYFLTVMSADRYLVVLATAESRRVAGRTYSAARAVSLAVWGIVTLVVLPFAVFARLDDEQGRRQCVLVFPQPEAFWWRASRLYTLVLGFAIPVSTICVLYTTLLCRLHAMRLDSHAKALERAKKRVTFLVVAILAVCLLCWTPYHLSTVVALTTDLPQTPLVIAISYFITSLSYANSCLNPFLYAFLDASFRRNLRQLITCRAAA
Ba/F3 V617F tox: lowers viability of Ba/F3 cells expressing EpoR and JAK2V617F; hit rate 1.1% among 220,000; inhibition, % at 5.6 µM; ATP luminescence;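 active means inhibition above the campaign mean plus 3 SD over all tested compounds, cut at about 24% in these data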;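 further: cytokine-independent growth of Ba/F3 cells driven by EpoR plus mutant JAK2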
DNA FID counter: fluorescent intercalator displacement, NS3 helicase counter-screen. DNA fluorescent intercalator displacement, fluorescence. inhibition, % at 7.9 µM. hit rate 0.17% among 290,000. AID 1845; in the data active means inhibition above about 37%;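 further: higher means more ethidium bromide displaced from hairpin DNA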
GPR7 antag cf: human GPR7 antagonism, confirmation assay; shares compounds with GPR7 antagonist; GPR7-expressing cells, calcium fluorescence antagonist mode; inhibition, % at 4.4 µM; hit rate 52% among 2,400; in the data active means inhibition above about 24%;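 further: stimulated with the GPR7 agonist NPW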
MCHR1 antagonist: MCHR1 (human) antagonism in GPR7 counter-screen; shares compounds with GPR7 antagonist; MCHR1-expressing cells, fluorescence antagonist assay; inhibition, % at 4.4 µM; hit rate 62% among 2,400; AID 2148
Hits are given with their value; i = inactive; nt = not tested or not shown. This is a sample that favours compounds with a hit; in the whole collection about 2.6% have one here. Unless noted, no stated cut-off is given here; in the data, active means inhibition above about 22%; inactive means the rest.

SMILES	IEC-6 tox	KLF5 inhibitor	BaF3 tox	GPR7 antagonist	Ba/F3 V617F tox	DNA FID counter	GPR7 antag cf	MCHR1 antagonist
O=C(COc1ccc(/C=N/NS(=O)(=O)c2ccccc2)cc1)Nc1ccccc1	i	i	i	i	i	i	nt	nt
COc1cccc(OC)c1C(=O)Nc1sc2c(c1C(N)=O)CCN(Cc1ccccc1)C2	i	i	nt	i	nt	i	nt	nt
CCOC(=O)C1CCN(S(=O)(=O)c2ccc(CC)cc2)CC1	i	i	i	21.1	i	i	i	24.8
COc1ccc(Nc2c3c(nc4c(-c5ccccc5)c(C)nn24)CCC3)cc1	i	i	i	i	i	i	nt	nt
C=CCN1C(=O)S/C(=C/c2ccc(Sc3nc4ccccc4[nH]3)o2)C1=O	i	i	i	53.6	i	i	37.0	74.7
COc1ccccc1NC(=S)NC(=O)Cc1ccc(Cl)cc1	i	i	nt	54	nt	i	31	37
CCOC(=O)C1(CCOc2ccccc2)CCN(Cc2ccc(OC)c(COC)c2)CC1	i	i	nt	36	nt	i	36	52
CC(C)c1ccc(C(=O)NNC(=O)c2ccncc2)cc1	i	i	nt	i	nt	i	nt	nt
Cc1ccc(S(=O)(=O)N/N=C/c2ccc(OC3CSC3)cc2)cc1	i	i	i	34	i	i	89	84
CC1=C(C(=O)Nc2ccc(C)cc2)C(c2ccc(N(C)C)cc2)NC(=O)N1 (configuration not stated)	i	i	i	i	i	i	nt	nt
CCC(C)NCCOc1ccc(C(C)(C)c2ccccc2)cc1 (configuration not stated)	i	i	i	21.5	i	39.3	27.4	30.1
CCOC(=O)C1=C(N)OC2=C(C(=O)CC(C)(C)C2)C1c1ccc(C)s1 (configuration not stated)	i	i	i	i	i	i	nt	nt
CN(CCOc1ccccc1)C(=S)Nc1ccc(OC(F)F)cc1	i	i	nt	31	nt	i	i	32
COC(=O)c1cccc(NC(=O)c2cnccn2)c1	i	i	nt	24	nt	i	i	i
CCc1ccccc1NC(=O)CN1C(=O)C2CCCN2c2ncc(Cl)cc21 (configuration not stated)	i	i	i	38	i	i	34	i
c1ccc(C(Cc2nc(-c3ccncc3)no2)c2ccccc2)cc1	i	i	i	50	i	i	54	45
CC1(C)CC(C(CC(=O)O)c2ccccc2)CCO1 (configuration not stated)	i	i	i	i	i	i	nt	nt
Clc1ccc(Cc2ccccc2)nn1	i	i	i	i	i	i	nt	nt
CC(C)N(c1ccccc1)c1ccc(NC(=O)COC(=O)CCN2C(=O)c3cccc([N+](=O)[O-])c3C2=O)cc1	i	i	i	29	i	i	74	60
CC1(C)CC(=O)C2=C(C1)Nc1ccccc1N1C(=O)c3ccccc3C21 (configuration not stated)	i	i	i	i	i	i	nt	nt
CCc1ccc2[nH]c(=O)c(C(c3nnnn3Cc3ccc(OC)cc3)N3CCOCC3)cc2c1 (configuration not stated)	i	i	i	29	i	i	i	i
S=C1NC(c2cccs2)=CC(c2ccc(Br)cc2)N1 (configuration not stated)	i	i	i	i	i	i	nt	nt
COc1ccc(C2C(Oc3ccccc3C)C(=O)N2Cc2ccc(F)cc2)cc1OC (configuration not stated)	i	i	i	28	i	i	i	i
CCOC(=O)C1=C2SCCN2C(=O)C(C#N)C1(C)C (configuration not stated)	i	i	i	i	i	i	nt	nt
O=c1[nH]c2cc3c(cc2cc1CN(Cc1ccco1)C(=S)NCCCN1CCOCC1)OCCO3	i	i	i	100	i	i	i	i
SMILES	IEC-6 tox	KLF5 inhibitor	BaF3 tox	GPR7 antagonist	Ba/F3 V617F tox	DNA FID counter	GPR7 antag cf	MCHR1 antagonist
C=CCOc1ccc(CN(C)CC(=O)Nc2ccc3c(c2)CCC3)cc1	i	i	i	24	i	37	i	33
COc1ccc(Cl)cc1NC(=O)NCC1CCN(Cc2cc(C)ccc2C)CC1	i	i	nt	i	nt	i	nt	nt
CCCCN(CC)CCCNC(=O)c1cc2c(=O)n(CC)c3ccccc3c2s1	i	i	nt	i	nt	i	nt	nt
COc1ccc(S(=O)(=O)NCc2ccccn2)cc1Br	i	i	nt	i	nt	i	nt	nt
O=C(CN1C(=O)/C(=C\c2cccc(Cl)c2)Sc2ccccc21)NCCCN1CCOCC1	i	i	nt	25	nt	43	26	36
N#Cc1nc(COc2ccccc2)oc1N1CCN(Cc2ccccc2)CC1	i	i	i	25.9	i	i	33.3	52.5
CCCCCc1ccc(OCCCC[n+]2ccc(C)cc2)c(CCCCC)c1	i	i	103	24	102	37	70	79
COc1cccc(CNCCc2c[nH]c3ccccc23)c1OCc1ccc(F)cc1	i	i	i	25	i	i	46	65
Cc1ccc(OCc2nc(C#N)c(N3CCN(Cc4ccccc4)CC3)o2)cc1	i	i	i	43.2	i	i	44.1	51.2
CCn1c(NC(=O)c2ccc(F)cc2)c2ccccc2nc1=O	i	i	i	i	i	i	nt	nt
OCCN1CCN(CCCN2c3ccccc3Sc3ccc(Cl)cc32)CC1	i	i	i	i	i	i	nt	nt
Cc1ccccc1C(=O)NC(CC(C)C)C(=O)Nc1ccc(F)c([N+](=O)[O-])c1 (configuration not stated)	i	i	i	i	i	i	nt	nt
CC1(C)CC(C(CC(=O)N2CCCC2)Cc2ccccc2)CCO1 (configuration not stated)	i	i	i	23	i	i	i	i
COc1ccc(OC)c(NC(=O)CN(c2ccc(C)cc2)S(=O)(=O)c2c(C)noc2C)c1	i	i	i	i	i	i	nt	nt
COc1ccccc1C(=O)Nc1c(C(=O)N(CCN(C)C)Cc2ccco2)oc2ccccc12	i	i	nt	29	nt	37	48	62
Cc1nc([N+](=O)[O-])c(Br)n1CC(=O)c1ccc(Cl)cc1	i	i	i	i	i	i	nt	nt
Nc1ccc(-c2nc3ccc(N)cc3[nH]2)cc1	i	i	i	i	i	i	nt	nt
O=C(Nc1nc(-c2cccs2)cs1)c1ccc(S(=O)(=O)N2CCCCC2)cc1	i	i	i	i	i	i	nt	nt
O=C(NCCCN1CCOCC1)C(=O)NCC1OCCN1S(=O)(=O)c1ccc(Br)cc1 (configuration not stated)	i	i	nt	i	nt	i	nt	nt
C[C@@H](C(=O)NCC1CC1)[C@H]1C[C@]1(C)[C@H](NC(=O)OCc1ccccc1)c1ccccc1	i	i	i	i	i	i	nt	nt
Cc1cnc(C(=O)N2CCN(c3ccc(C(F)(F)F)cn3)CC2)cn1	i	i	i	i	i	i	nt	nt
CC(=O)c1cccc(NC(=O)CSc2nnc(C(C)N(C)C)n2-c2ccc(F)cc2)c1 (configuration not stated)	i	i	nt	35	nt	i	i	i
O=[N+]([O-])c1ccc(N2CCSCC2)cc1	i	i	i	29	i	i	i	i
O=C(NCc1ccccc1)c1cc(=O)c2ccccc2o1	i	i	i	22	i	i	i	i
